In PubChem BioAssay (EPA / NIEHS):
Some compounds were tested as several samples or in several runs, with calls that do not always agree. Calls of active or inactive are those of the source. Rule for the calls: active = hit-call score of the fitted dose curve at least 0.9, where 1 is the maximum; inactive = score below 0.9.

Target: Cellular tumor antigen p53 (Homo sapiens) (UniProt P04637)
Assay: ATG_p53_CIS: Attagene CIS-FACTORIAL HepG2 Assay for human p53 Transcription Factor (AID 2282994)
Details: HepG2 p53 cis-element reporter, Attagene mRNA; actives raise or lower the signal
Protocol: ATG_CIS is a cell-based, multiplexed-readout assay that uses HepG2, a human liver cell line, with measurements taken at 24 hours after chemical dosing in a 24-well plate.ATG_p53_CIS is one of 52 assay component(s) measured or calculated from the ATG_CIS assay. It is designed to make measurements of mRNA induction, a form of inducible reporter, as detected with fluorescence intensity signals by Reverse transcription polymerase chain reaction (RT-PCR) and Capillary electrophoresis technology.Data from the assay component ATG_p53_CIS was analyzed into 1 assay endpoint. This assay endpoint, ATG_p53_CIS, was analyzed with bidirectional fitting relative to DMSO as the negative control and baseline of activity. Using a type of inducible reporter, measures of mRNA for gain or loss-of-signal activity can be used to understand the reporter gene at the transcription factor-level as they relate to the gene TP53. Furthermore, this assay endpoint can be referred to as a primary readout, because this assay has produced multiple assay endpoints where this one serves a reporter gene function. To generalize the intended target to other relatable targets, this assay endpoint is annotated to the dna binding intended target family, where the subfamily is tumor suppressor.
Human liver HepG2 cells are transiently transfected with multiple reporter transcription units (MRTUs) in 6-well plates using FuGene 6 reagent (Roche; 3 ml FuGene/1 mg DNA). The MRTU constructs are regulated by a cis-regulating element (promoter). […] A major difference between the CIS and TRANS system is that in CIS activities of endogenous TFs are measured, whereas the TRANS assay evaluates changes in activities of exogenous, chimeric NR-Gal4 proteins. […] At the end of 24 hour incubation, total RNA was isolated using TriZol reagent (Invitrogen). The isolated RNA is then reverse-transcribed using oligo(dT) primer and Mo-MLV reverse transcriptase (Invitrogen) with DNAse I (Ambion) treatment for 30 min. The one-tenth of the produced cDNA was amplified by PCR using Taq DNA polymerase (Invitrogen) and two reporter sequence-specific primers. The PCR products were fluorescently labeled by primer extension with 6-arboxyfluorescein (6-FAM) 5'-labeled reporter sequence-specific primer (2 min at 95 C, 20 s at 68 C and 10 min at 72 C) and these products were digested with 5U of HpaI (New England Biolabs) for 2h at 37 C. The fragments were purified using Qiaquick PCR columns (Qiagen), analyzed on an ABI 3130xL genetic analyzer (Applied Biosystems) with peak positions identified by using a set of X-rhodamine (ROX)-labeled MapMarker1000 molecular weight standards (BioVentures). The raw capillary electrophoresis data was processed using Attagraph software (Attagene).

Cellular tumor antigen p53 (Homo sapiens), sequence (P04637 whole entry, looked up): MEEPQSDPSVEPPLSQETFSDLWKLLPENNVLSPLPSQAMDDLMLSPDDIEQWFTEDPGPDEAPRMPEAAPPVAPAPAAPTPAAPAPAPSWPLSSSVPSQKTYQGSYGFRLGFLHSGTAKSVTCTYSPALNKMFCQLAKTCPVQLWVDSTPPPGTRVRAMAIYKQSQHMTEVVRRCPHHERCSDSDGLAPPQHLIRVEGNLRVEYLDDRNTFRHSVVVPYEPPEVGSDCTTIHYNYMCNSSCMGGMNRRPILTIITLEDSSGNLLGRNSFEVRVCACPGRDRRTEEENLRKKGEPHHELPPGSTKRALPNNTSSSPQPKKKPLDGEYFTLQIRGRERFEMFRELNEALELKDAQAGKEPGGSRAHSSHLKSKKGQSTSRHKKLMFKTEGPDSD

| SMILES | outcome | AC50 |
| --- | --- | --- |
| COP(N)(=O)SC (stereo not given) | inactive |  |
| CCNc1nc(Cl)nc(NC(C)C)n1 | inactive |  |
| CC1COC(Cn2cncn2)(c2ccc(Oc3ccc(Cl)cc3)cc2Cl)O1 (stereo not given) | inactive |  |
| Cc1cc(Cl)ccc1OCC(=O)O | inactive |  |
| COC(=O)N(OC)c1ccccc1COc1ccn(-c2ccc(Cl)cc2)n1 | inactive |  |
| CCCCC(CC)COC(=O)c1ccccc1C(=O)OCC(CC)CCCC (stereo not given) | inactive |  |
| N#CC(CCc1ccc(Cl)cc1)(Cn1cncn1)c1ccccc1 (stereo not given) | inactive |  |
| COc1ccc(C(c2ccc(OC)cc2)C(Cl)(Cl)Cl)cc1 | inactive |  |
| Cc1c(F)c(F)c(COC(=O)C2C(/C=C(\Cl)C(F)(F)F)C2(C)C)c(F)c1F (stereo not given) | inactive |  |
| O=C(O)c1nc(Cl)ccc1Cl | inactive |  |
| CCOc1cc(Oc2ccc(C(F)(F)F)cc2Cl)ccc1[N+](=O)[O-] | inactive |  |
| CON(C)C(=O)Nc1ccc(Cl)c(Cl)c1 | inactive |  |
| N#Cc1cc(Br)c(O)c(Br)c1 | inactive |  |
| CCCC1COC(Cn2cncn2)(c2ccc(Cl)cc2Cl)O1 (stereo not given) | inactive |  |
| COc1nc(C)nc(NC(=O)NS(=O)(=O)c2ccccc2CCC(F)(F)F)n1 | inactive |  |
| CCON=C(CC)C1=C(O)CC(c2c(C)cc(C)cc2C)CC1=O (stereo not given) | inactive |  |
| CO/C=C(/C(=O)OC)c1ccccc1Oc1cc(Oc2ccccc2C#N)ncn1 | inactive |  |
| CCCCOC(=O)c1ccccc1C(=O)OCCCC | inactive |  |
| CCOP(=S)(OCC)SCn1c(=O)oc2cc(Cl)ccc21 | inactive |  |
| CNC(=S)S | inactive |  |

| SMILES | outcome | AC50 |
| --- | --- | --- |
| CC(Oc1ccc(Cl)cc1Cl)C(=O)O (stereo not given) | inactive |  |
| COC(=O)c1ccccc1C(=O)OC | inactive |  |
| CCCCNC(=O)OCC#CI | inactive | 33.5 µM (active) |
| COC(=O)C(C)Oc1ccc(Oc2ccc(Cl)cc2Cl)cc1 (stereo not given) | inactive |  |
| CC(C)(C)c1ccc(CSc2cnn(C(C)(C)C)c(=O)c2Cl)cc1 | inactive |  |
| C=CC1(C)OC(=O)N(c2cc(Cl)cc(Cl)c2)C1=O (stereo not given) | inactive |  |
| Fc1ccc(Oc2ccnc3cc(Cl)cc(Cl)c23)cc1 | inactive |  |
| C#CCOS(=O)OC1CCCCC1Oc1ccc(C(C)(C)C)cc1 (stereo not given) | inactive |  |
| CNC(=O)ON=CC(C)(C)SC | inactive |  |
| CC1=C(C(=O)Nc2ccccc2)SCCO1 | inactive |  |
| O=C(Nc1ccccc1)Nc1ccnc(Cl)c1 | inactive |  |
| COc1cnc(OC)n2nc(NS(=O)(=O)c3c(OCC(F)F)cccc3C(F)(F)F)nc12 | inactive |  |
| CS/C(C)=N/OC(=O)N(C)SN(C)C(=O)O/N=C(\C)SC | inactive |  |
| Oc1ccccc1-c1ccccc1 | inactive |  |
| O=C(O)COc1nc(Cl)c(Cl)cc1Cl | inactive |  |
| N#Cc1nn(-c2c(Cl)cc(C(F)(F)F)cc2Cl)c(N)c1S(=O)C(F)(F)F (stereo not given) | inactive |  |
| COP(=S)(OC)Oc1nc(Cl)c(Cl)cc1Cl | inactive |  |
| CC(C)C1(C)N=C(c2nc3ccccc3cc2C(=O)O)NC1=O (stereo not given) | inactive |  |
| CCc1nn(C)c(C(=O)NCc2ccc(C(C)(C)C)cc2)c1Cl |  | 1.9 µM (active) |
